# Measured values published in PubChem BioAssay (EPA / NIEHS).
# Active and inactive are the calls of the source. How the source made its calls: active means hit-call score of the fitted dose curve at least 0.9, where 1 is the maximum; inactive means score below 0.9.
# Experiment: ATG_GRE_CIS: Attagene CIS-FACTORIAL HepG2 Assay for human Glucocorticoid Response Elements (GRE) (AID 2282947)
# Details: HepG2 GRE cis-reporter, Attagene multiplex mRNA; actives raise or lower the signal
# Method in brief: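 Following 24 h chemical exposure of transiently transfected HepG2 cells, total RNA was reverse-transcribed and reporter cDNA amplified, fluorescently labelled and sized by capillary electrophoresis. Signal gain or loss was fitted relative to DMSO vehicle.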
SMILES,outcome,AC50
CCCNC(=O)NS(=O)(=O)c1ccc(Cl)cc1,inactive,–
C=C(C)C(=O)OCCOc1ccccc1,inactive,–
COC(=O)/C=C\C(=O)O,inactive,–
[Cl][Nd]([Cl])[Cl],inactive,–
NCCCN1CCN(CCCN)CC1,inactive,–
CCCCC(CC)COC(=O)c1ccccc1O (centres undefined),inactive,–
COc1ccc(C(Cl)=C(c2ccc(OC)cc2)c2ccc(OC)cc2)cc1,inactive,–
CCCOC(=O)CCCCC(=O)OCCC,inactive,–
CCOC(=O)N1CCC(=C2c3ccc(Cl)cc3CCc3cccnc32)CC1,inactive,–
c1ccc(-c2ccccn2)nc1,inactive,–
CNC(=S)N(C)C,inactive,–
C[C@]12C=CC(=O)C=C1CC[C@@H]1[C@@H]2[C@@H](O)C[C@@]2(C)[C@H]1CC[C@]2(O)C(=O)CO,–,394 nM (active)

# Experiment: ATG_ISRE_CIS: Attagene CIS-FACTORIAL HepG2 Assay for human Interferon Regulatory Factor 1 (IRF1) binding to an Interferon-Stimulated Response Element (ISRE) (AID 2282948)
# Details: HepG2 ISRE cis-reporter (Attagene), mRNA transcription readout; actives raise or lower the signal
# Method in brief: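 HepG2 cells transiently transfected with multiplexed cis-promoter reporter units; after 24 h compound exposure, reporter mRNA quantified by RT-PCR, FAM labelling, HpaI digestion and capillary electrophoresis. Bidirectional fit versus DMSO baseline.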
SMILES,outcome,AC50
C=CC(C)(C)C,inactive,–
CCCCCCCCCCCCCOP(=O)(O)O,inactive,–
CC(C)=CCC[C@H](C)CCO,inactive,–
NC(=O)OCC(COC(N)=O)c1ccccc1,inactive,–
CC(=O)OCC(=O)[C@@]12N=C(C)O[C@@H]1C[C@H]1[C@@H]3CCC4=CC(=O)C=C[C@]4(C)[C@H]3[C@@H](O)C[C@@]12C,inactive,–
CC=CC(=O)N(CC)c1ccccc1C,inactive,–
CN1C(=O)N(C)C(O)C1O (centres undefined),inactive,–
COc1ccc2nc(N)sc2c1,inactive,–
CCOCC(=O)O,inactive,–
Nc1ncn([C@@H]2O[C@H](CO)[C@@H](O)[C@H]2O)c(=O)n1,–,10.8 µM (active)
O=c1c2ccccc2oc2ccccc12,inactive,–
Cc1ccc(C(C)c2ccc(C)c(C)c2)cc1C,inactive,–
CC(C)CCCC(C)CC=O (centres undefined),inactive,–
CC(=O)NS(=O)(=O)c1ccc(N)cc1,inactive,–
CCCCCCCC/C=C\CCCCCCCC(=O)OCCO,inactive,–
O=C1c2ccccc2C(=O)C1c1nc2ccccc2c(Br)c1O,inactive,–

SMILES,outcome,AC50
C[C@]12CCC(=O)C=C1CC[C@@H]1[C@@H]2C(=O)C[C@@]2(C)[C@H]1CC[C@]2(O)C(=O)CO,inactive,–
CCN(CC#N)c1cccc(C)c1,inactive,–
CC1(C)S[C@@H]2[C@H](NC(=O)COc3ccccc3)C(=O)N2[C@H]1C(=O)O,inactive,–
COc1c2ccoc2cc2oc(=O)ccc12,inactive,–
O=c1[nH]nc(-c2ccc([N+](=O)[O-])o2)o1,inactive,–
COc1cc(NC(=O)CC(C)=O)c(OC)cc1Cl,inactive,–
O=C(O)CCCC[C@@H]1SC[C@@H]2NC(=O)N[C@@H]21,inactive,–
CC(C)(C)C(=O)CCc1ccc(Cl)cc1,inactive,–
COC(=O)/C=C\C(=O)O,inactive,–
[Cl][Nd]([Cl])[Cl],inactive,–
COc1ccc(C(Cl)=C(c2ccc(OC)cc2)c2ccc(OC)cc2)cc1,inactive,–
CCOC(=O)N1CCC(=C2c3ccc(Cl)cc3CCc3cccnc32)CC1,–,7.19 µM (active)
c1ccc(-c2ccccn2)nc1,inactive,–
CNC(=S)N(C)C,inactive,–
Cc1ccc(C(C)(C)C)cc1,inactive,–

# Experiment: ATG_M_32_CIS: Attagene CIS-FACTORIAL HepG2 Assay for M32 Transcription Factor (Internal Marker) (AID 2282949);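 further: background control marker of the multiplexed CIS panel rather than a real target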
# Details: HepG2 Attagene cis-factorial M32 reporter, mRNA; actives raise or lower the signal
# Method in brief: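 Fluorescent capillary electrophoresis peaks of HpaI-digested, FAM-labelled RT-PCR reporter products give the signal. Source: transiently transfected human liver HepG2 cells, 24 h after chemical dosing; bidirectional fitting against DMSO.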
row,SMILES,outcome
1,C=CC(C)(C)C,inactive
2,CC(C)=CCC[C@H](C)CCO,inactive
3,NC(=O)OCC(COC(N)=O)c1ccccc1,inactive
4,CCCCC(CC)COCC1CO1 (centres undefined),inactive
5,CN1C(=O)N(C)C(O)C1O (centres undefined),inactive
6,COc1ccc2nc(N)sc2c1,inactive
7,CCOCC(=O)O,inactive
8,Nc1ncn([C@@H]2O[C@H](CO)[C@@H](O)[C@H]2O)c(=O)n1,inactive
9,OC1CCCC1,inactive
10,O=c1c2ccccc2oc2ccccc12,inactive
11,Cc1ccc(C(C)c2ccc(C)c(C)c2)cc1C,inactive
12,CC(C)CCCC(C)CC=O (centres undefined),inactive
13,CC(=O)NS(=O)(=O)c1ccc(N)cc1,inactive
14,CCCCCCCC/C=C\CCCCCCCC(=O)OCCO,inactive
15,C[C@]12CCC(=O)C=C1CC[C@@H]1[C@@H]2C(=O)C[C@@]2(C)[C@H]1CC[C@]2(O)C(=O)CO,inactive
16,CCN(CC#N)c1cccc(C)c1,inactive
17,CC1(C)S[C@@H]2[C@H](NC(=O)COc3ccccc3)C(=O)N2[C@H]1C(=O)O,inactive
18,COc1cc(NC(=O)CC(C)=O)c(OC)cc1Cl,inactive
19,O=C(O)CCCC[C@@H]1SC[C@@H]2NC(=O)N[C@@H]21,inactive
20,CCCNC(=O)NS(=O)(=O)c1ccc(Cl)cc1,inactive
21,C=C(C)C(=O)OCCOc1ccccc1,inactive
22,CC(C)(C)C(=O)CCc1ccc(Cl)cc1,inactive
23,[Cl][Nd]([Cl])[Cl],inactive
24,NCCCN1CCN(CCCN)CC1,inactive
25,CCCCC(CC)COC(=O)c1ccccc1O (centres undefined),inactive
26,COc1ccc(C(Cl)=C(c2ccc(OC)cc2)c2ccc(OC)cc2)cc1,inactive
27,CCCOC(=O)CCCCC(=O)OCCC,inactive
28,CNC(=S)N(C)C,inactive
29,Cc1ccc(C(C)(C)C)cc1,inactive

# Experiment: ATG_M_06_CIS: Attagene CIS-FACTORIAL HepG2 Assay for M06 Transcription Factor (Internal Marker) (AID 2282950)
# Details: HepG2 Attagene CIS-FACTORIAL M06 internal marker reporter; actives raise or lower the signal
# Method in brief: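 Measured 24 h post-dosing in transiently transfected HepG2 cells, this internal-marker endpoint reports reporter mRNA via RT-PCR with fluorescent primer extension and capillary electrophoresis. DMSO served as negative control and baseline for bidirectional fitting.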
row,SMILES,outcome
1,C=CC(C)(C)C,inactive
2,CCCCCCCCCCCCCOP(=O)(O)O,inactive
3,CC(C)=CCC[C@H](C)CCO,inactive
4,NC(=O)OCC(COC(N)=O)c1ccccc1,inactive
5,CCCCC(CC)COCC1CO1 (centres undefined),inactive
6,CC(=O)OCC(=O)[C@@]12N=C(C)O[C@@H]1C[C@H]1[C@@H]3CCC4=CC(=O)C=C[C@]4(C)[C@H]3[C@@H](O)C[C@@]12C,inactive
7,CC=CC(=O)N(CC)c1ccccc1C,inactive
8,CN1C(=O)N(C)C(O)C1O (centres undefined),inactive
9,Nc1ncn([C@@H]2O[C@H](CO)[C@@H](O)[C@H]2O)c(=O)n1,inactive
10,OC1CCCC1,inactive
11,Cc1ccc(C(C)c2ccc(C)c(C)c2)cc1C,inactive
12,CC(C)CCCC(C)CC=O (centres undefined),inactive
13,CC(=O)NS(=O)(=O)c1ccc(N)cc1,inactive
14,O=C1c2ccccc2C(=O)C1c1nc2ccccc2c(Br)c1O,inactive
15,C[C@]12CCC(=O)C=C1CC[C@@H]1[C@@H]2C(=O)C[C@@]2(C)[C@H]1CC[C@]2(O)C(=O)CO,inactive
16,CCN(CC#N)c1cccc(C)c1,inactive

row,SMILES,outcome
1,CC1(C)S[C@@H]2[C@H](NC(=O)COc3ccccc3)C(=O)N2[C@H]1C(=O)O,inactive
2,COc1c2ccoc2cc2oc(=O)ccc12,inactive
3,O=c1[nH]nc(-c2ccc([N+](=O)[O-])o2)o1,inactive
4,C=C[Si](OC(C)=O)(OC(C)=O)OC(C)=O,inactive
5,O=C(O)CCCC[C@@H]1SC[C@@H]2NC(=O)N[C@@H]21,inactive
6,C=C(C)C(=O)OCCOc1ccccc1,inactive
7,CC(C)(C)C(=O)CCc1ccc(Cl)cc1,inactive
8,COC(=O)/C=C\C(=O)O,inactive
9,NCCCN1CCN(CCCN)CC1,inactive
10,CCCCC(CC)COC(=O)c1ccccc1O (centres undefined),inactive
11,COc1ccc(C(Cl)=C(c2ccc(OC)cc2)c2ccc(OC)cc2)cc1,inactive
12,CCCOC(=O)CCCCC(=O)OCCC,inactive
13,CCOC(=O)N1CCC(=C2c3ccc(Cl)cc3CCc3cccnc32)CC1,inactive
14,c1ccc(-c2ccccn2)nc1,inactive
15,C[C@]12C=CC(=O)C=C1CC[C@@H]1[C@@H]2[C@@H](O)C[C@@]2(C)[C@H]1CC[C@]2(O)C(=O)CO,inactive
16,Cc1ccc(C(C)(C)C)cc1,inactive
